Among all 39,000 compounds or so, about 3,300 (8.5%) were called active. Only a selection was taken, and actives are over-represented in it overall.
tested on: HepG2; assay: cytotoxicity call (relative viability < 0.9); details: 10 µM

Structure (SMILES)	cytotoxicity call
CN[C@@H]1[C@@H]2[C@H]3CCN2C[C@H]1O3	inactive
NCc1cccnc1	inactive
Cc1o[nH]c(=O)c1C[C@@H](N)C(=O)O	inactive
CCCCCCCCCCCCCCCC[N+](C)(C)C.[Br-]	active
O=C1C=C2C(=CCOC2O)O1 (stereo not given)	active
C[C@H](N)[C@H](O)c1ccc(O)c(O)c1	inactive
c1cnc2[nH]cc(CN3CCNCC3)c2c1	inactive
C[C@@]12NC(=O)CN1CCc1ccccc12	inactive
COc1cc2c(c(OC)c1OC)-c1ccc(O)c(=O)cc1[C@H](N)CC2	inactive
c1ccc2cc3c(cc2c1)-c1cccc2cccc-3c12	active
Cc1ccc(OC(=O)N(C)C[C@H]2OCc3ccccc3-c3c(n(C)c4ccccc34)C(=O)N([C@@H](C)CO)C[C@H]2C)cc1	inactive
CC(=O)O[C@H]1C(=O)[C@]2(C)[C@@H](O)C[C@H]3OC[C@@]3(OC(C)=O)[C@@H]2[C@H](OC(=O)c2ccccc2)[C@]2(O)C[C@H](O)C(C)=C1C2(C)C	active
C1CO[C@H]2[C@@H](C1)CNC[C@H]2N1CCOCC1	inactive
O=C1CCCC2C3CC(CN12)C1CCCCN1C3.[O-][Cl+3]([O-])([O-])O (stereo not given)	inactive
Cc1nc(N2CCN(C)CC2)ccc1N	inactive
C[C@@H]1NC[C@@H]2CCCN2C1=O	inactive
O=[N+]([O-])c1ccc([As](=O)(O)O)cc1 [listing 2 of 2 here]	active
CC(N)C(O)c1ccc(O)c(O)c1 (stereo not given)	inactive
CCCCCCCCCC(=O)O[C@@H]1[C@@H](C)[C@@]2(O)[C@@H](C=C(CO)C[C@]3(O)C(=O)C(C)=C[C@@H]23)[C@@H]2C(C)(C)[C@]12OC(=O)CCCCCCCCC	inactive
CN[C@@H]1[C@@H](O)[C@@H](O[C@@H]2[C@H](O)[C@@H](O[C@H]3O[C@H]([C@@H](C)O)[C@@H](O)[C@H](O)[C@H]3N)[C@H](N)C[C@@H]2N)OC[C@]1(C)O	inactive
Oc1cc(Cl)ccc1Oc1ccc(Cl)cc1Cl [listing 1 of 2 here]	active
Cc1cccc(N2CCNCC2)n1	inactive
O=C1NCN(c2ccccc2)C12CCNCC2	inactive

Structure (SMILES)	cytotoxicity call
COCCCNC(=O)C1[C@@H]2CC[C@H]1CNC2 (stereo not given in full)	inactive
O=c1n(Cl)c(=O)n(Cl)c(=O)n1Cl	inactive
NCCc1ccc(S(=O)(=O)F)cc1	inactive
C[C@@H](N)Cc1ccc2occc2c1	inactive
O=[N+]([O-])c1ccc([As](=O)(O)O)cc1 [listing 1 of 2 here]	inactive
C[C@H](CO)N1C[C@H](C)[C@H](CN(C)C(=O)Oc2cccc3ccccc23)OCc2cnnn2CCCC1=O	inactive
C[C@@H]1C(=O)NC[C@H]2CN(CC3CC3)C[C@@H]21	inactive
CC(C)=CCC[C@]1(C)C=Cc2c(O)c3c(c(CC=C(C)C)c2O1)O[C@]12[C@H](C[C@@H]4C[C@H]1C(C)(C)O[C@]2(C/C=C(/C)C(=O)O)[C@@H]4O)C3=O	inactive
[N-]=[N+]=NCc1ccccc1C[C@]1(C(=O)NCc2ccccc2)N=C(c2ccc(OCCCO)cc2)O[C@H]1c1ccccc1N=[N+]=[N-]	active
NCC(=O)Nc1ccc(Br)cc1C(=O)c1ccccc1	inactive
CC1(C)NN1CCCN1NC1(C)C (stereo not given)	inactive
C=C[C@H]1CN2CC[C@@H]1C[C@@H]2CO	inactive
C=C(C)[C@@H]1[C@H]2OC(=O)[C@@H]1[C@]1(O)C[C@H]3O[C@]34C(=O)O[C@H]2[C@]14C	inactive
Oc1cc(Cl)ccc1Oc1ccc(Cl)cc1Cl [listing 2 of 2 here]	inactive
COc1cc2c3cc1Oc1c(OC)c(OC)cc4c1[C@@H](Cc1cccc(c1)Oc1ccc(c(O)c1)C[C@@H]3N(C)CC2)N(C)CC4	inactive
CCCCCCCCCCCCCCCC[n+]1ccccc1.[Cl-]	active
O=C(O)c1cc(Cl)ccc1Cl	inactive
COc1ccc(OC(=O)N(C)C[C@H]2OCc3ccccc3-c3c(n(C)c4ccccc34)C(=O)N([C@@H](C)CO)C[C@@H]2C)cc1	inactive
FC(F)(F)c1nnc(N2CCNCC2)s1	inactive
C[CH2][Hg][S]c1ccccc1C(=O)[O-].[Na+]	active
O=C(O)[C@H]1C[C@H]2CCCCN2C1	inactive
N/N=C(/N)NO	inactive
